Experimental findings from PubChem BioAssay are described below.

Values joined by “and” are separate entries in the source; they are usually repeats but may differ in a detail not shown here. Identical values can stand only once. Active and inactive are the calls of the source. Unless noted, no rule for the calls is given here.

Test [1] in a line: liver-stage malaria parasite growth inhibition, primary screen, cell-based, HepG2, luciferase luminescence, HepG2 viability (AID 624349; in the data active = parasite load remaining mostly below about 12%, no sharp cut-off; inactive = mostly above about 10%;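 also: 100% = mean of DMSO negative control wells on the same plate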). Conditions: P. berghei liver stage in HepG2, luciferase luminescence, concentration not given here; parasite load remaining: stronger effect = lower value; viability: measured here: HepG2 viability without parasites.
Test [2] can be described thus: Cy5 fluorescence interference with SSB-bound oligo, artefact control for HCV NS3 helicase inhibitor project, biochemical, NIH Clinical Collection, E. coli SSB (AID 743268).
For test [3], the system named is Hepatitis C virus NS3 helicase. Description: HCV NS3 helicase inhibitors, primary screen, biochemical, fluorescence polarization, NIH Clinical Collection (AID 743270). Conditions: NS3 helicase binding to Cy5-dT15 DNA, stronger effect = higher value, concentration not given here.
Test [4] addresses Single-stranded DNA-binding protein (Escherichia coli (strain K12)) (UniProt P0AGE0). The test can be described thus: E. coli SSB displacement from DNA, counter-screen for HCV NS3 helicase inhibitor project, biochemical, fluorescence polarization, NIH Clinical Collection (AID 743271; in the data active = inhibition above about 28%). Conditions: stronger effect = higher value, concentration not given here.
A short description of test [5]: fluorescence interference in NS3h assay format, artefact control for HCV NS3 helicase inhibitor project, biochemical, NIH Clinical Collection (AID 743272).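 Also: HCV NS3 helicase with a Cy5 labelled single stranded DNA probe.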 Conditions: fluorescence interference counterscreen, stronger effect = lower value.
For test [6], the system named is Neuropilin-2 / VEGF-C interaction (human). Description: inhibitors of NRP2–VEGF-C binding, biochemical, microplate binding format, z-score (AID 743281). Conditions: microplate NRP2/VEGF-C binding assay; stronger effect = lower value.
A short description of test [7]: stimulators of nuclear beta-catenin in C2C12, primary screen, imaging, WNT3A-conditioned medium, mouse C2C12, NPC library (AID 1117326; in the data active = nuclear beta-catenin stimulation mostly above about 4.2%, no sharp cut-off; inactive = mostly below about 10%). The conditions noted are these: stronger effect = higher value.
Test [8] can be described thus: stimulators of insulin release from INS-1E, primary screen, cell-based, 5 mM glucose, NPC library (AID 1117329;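 active = compound raises insulin release from rat beta cells at 5 mM glucose, no numeric limit stated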). The conditions noted are these: rat INS-1E insulin secretion, at 10 µM, stronger effect = higher value.
A short description of test [9]: growth inhibition of GSK3B-pretreated HCT116 cells – cell-based, CellTiter-Glo, 0.2 to 20 µM (AID 1117336;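 active = compounds lowering colon cancer cell viability after pretreatment blocking the GSK3B kinase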). Conditions: HCT116 viability after GSK3B inhibitor, at 20 µM, stronger effect = higher value.
A short description of test [10]: inhibition of endothelial tube formation, primary screen, imaging, VEGF stimulated, CD31 staining, tube area, NPC library (AID 1117340;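 active = compound that reduces growth-factor-driven endothelial tube area in a mixed cell culture, no cutoff stated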). Conditions: VEGF-stimulated ADSC/ECFC co-culture, at 10 µM, stronger effect = higher value.
The nature of test [11]: glucagon-like peptide 1 release enhancers, primary assay, NCI-H716 cell line, NPC library (AID 1117341;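 active = compound raises GLP1 secretion from the human gut endocrine cells, with no numeric limit stated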). The conditions noted are these: NCI-H716 cells, at 10 µM, stronger effect = higher value.
Test [12] is described as follows: HCT116 colon cancer cell growth inhibition, primary screen, CellTiter-Glo luminescence, NPC library (AID 1117342;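 active = compounds that lower survival of HCT116 colon cancer cells in the luminescence readout, no numeric limit stated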). Conditions: at 20 µM (top of the series).
A short description of test [13]: CellTiter-Glo luminescent readout of SW480 viability loss, NPC library primary (AID 1117343;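 active = compounds that lower viability of the colon cancer cells in the luminescence readout, with no numeric limit stated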). Conditions: CellTiter-Glo luminescence; at 20 µM (top of the series).
Test [14] in a line: decreased DLD-1 cellular survival, CellTiter-Glo luminescent readout, NPC compound collection, primary HTS (AID 1117346;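 active = compounds that lower survival of DLD-1 colon cancer cells in the luminescence readout, no cutoff given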). Conditions: DLD-1 viability, CellTiter-Glo luminescence; at 20 µM (top of the series).

On to `COc1cc2c(cc1OC)C(=O)C(CC1CCN(Cc3ccccc3)CC1)C2` (stereo not given), for which the parasite load remaining in test [1] was 49.6% (inactive) and 67.4% (inactive). The viability in test [1] is 93.5% and 63.1%. Also, the figures for the fluorescence ratio in [2] and in test [5] were 1.07 (inactive) and 1.04 (inactive), respectively. The inhibition in [3] is 1.98% (inactive); in test [4] it was 1.44% (inactive). In addition, the z-score in [6] was 0.0126 (inactive). For the same compound, the nuclear beta-catenin stimulation was -1% (inactive) in [7] (at 10 µM) and -0.2% in test [7] (stimulation, at 2 µM). In addition, the insulin secretion stimulation in test [8] is 1.25% (inactive). In test [9], the viability decrease is 22.6% (inactive). In test [10], the tube area decrease is 17.7% (inactive). Besides, the GLP1 secretion stimulation in [11] was 6.3% (inactive). Also, the inhibition of viability in [12] was 49.6% (inactive). In addition, the viability decrease (inhibition) is 69.8% (active) in [13] and 38.5% (inactive) in test [14].

Regarding `Cn1nnc2c(C(N)=O)ncn2c1=O`, the parasite load remaining in test [1] was 106% (inactive) and 19.4% (inactive). The viability in test [1] was 79.6% and 80.5%. For the same compound, the fluorescence ratio in test [2] is 1.03 (inactive); in [5] it was 0.9 (inactive). In addition, the inhibition is -5.94% (inactive) in test [3] and -0.87% (inactive) in test [4]. In test [6], the z-score was -0.72 (inactive). The nuclear beta-catenin stimulation in [7] (at 10 µM) was -1.7% (inactive); in test [7] (stimulation, at 2 µM), 0%. Moreover, the insulin secretion stimulation in [8] is 6.3% (inactive). Also, in test [9], the viability decrease was -10.2% (inactive). Further, the tube area decrease in [10] is 26.7% (inactive). Besides, in [11], the GLP1 secretion stimulation was -2.4% (inactive). The inhibition of viability in [12] is 1.9% (inactive). In addition, the viability decrease (inhibition) is -3.8% (inactive) in [13] and -1.4% (inactive) in [14].

On to `Nc1nc2c(ncn2CCC(CO)CO)c(=O)[nH]1`, for which the parasite load remaining in [1] is 89.5% (inactive) and 22.2% (inactive). Moreover, the viability in test [1] is 82.6% and 70.5%. Moreover, the fluorescence ratio is 1.05 (inactive) in test [2] and 1.01 (inactive) in test [5]. Moreover, the inhibition in test [3] is 2.77% (inactive); in test [4], -1.64% (inactive). Further, the call in test [6] was inactive. In addition, the nuclear beta-catenin stimulation is 0.5% (inactive) in test [7] (at 10 µM) and 1.8% in [7] (stimulation, at 2 µM). Also, in test [8], the insulin secretion stimulation was -2.4% (inactive). In addition, the viability decrease in [9] was 0.03% (inactive). Also, the tube area decrease in test [10] was 11.3% (inactive). Also, the GLP1 secretion stimulation in [11] is 1.1% (inactive). In addition, in [12], the inhibition of viability is 6.65% (inactive). Also, the viability decrease (inhibition) in test [13] was 47.6% (inactive); in test [14] it was -0.57% (inactive).

Regarding `CCN1CCN(c2cc3c(cc2F)c(=O)c(C(=O)O)cn3C2CC2)CC1`, in [1], the parasite load remaining is 29.1% (inactive) and 34.1% (inactive) and 1.73% (inactive). The viability in test [1] is 97.4% and 66.5% and 68.5%. In addition, the fluorescence ratio in [2] is 1 (inactive); in [5], 0.97 (inactive). Further, the inhibition in test [3] is 0.66% (inactive); in [4] it was 0.39% (inactive). Also, the z-score in [6] is -0.441 (inactive). For the same compound, the nuclear beta-catenin stimulation in [7] (at 10 µM) is 0.9% (inactive); in test [7] (stimulation, at 2 µM), 0.3%. For the same compound, the insulin secretion stimulation in test [8] was -0.15% (inactive). Moreover, in test [9], the viability decrease is 38% (inactive). In [10], the tube area decrease is 8.4% (inactive). Also, the GLP1 secretion stimulation in test [11] was 0.4% (inactive). The inhibition of viability in test [12] is 36.2% (inactive). In addition, the viability decrease (inhibition) was 11.7% (inactive) in [13] and -6.2% (inactive) in test [14].

For `CN(CCCN1c2ccccc2CCc2ccccc21)CC(=O)c1ccc(Cl)cc1`, the parasite load remaining in test [1] is 66.2% (inactive). The compound also displayed a viability in test [1] of 68.6%. Further, the fluorescence ratio in test [2] was 0.86 (inactive); in test [5], 1.21 (active). In addition, the inhibition in test [3] is 7.52% (inactive); in test [4], 2.98% (inactive). The result in [6] was inactive. The nuclear beta-catenin stimulation was 1.2% (inactive) in [7] (at 10 µM) and -1.4% in [7] (stimulation, at 2 µM). In addition, the insulin secretion stimulation in test [8] is 10.9% (inactive). For the same compound, the viability decrease in test [9] is 6.7% (inactive). Moreover, in test [10], the tube area decrease was 29.2% (inactive). Besides, in test [11], the GLP1 secretion stimulation is 4.6% (inactive). The inhibition of viability in test [12] was 33.2% (inactive). Besides, the viability decrease (inhibition) in test [13] was 84.8% (active); in [14], 39% (inactive).
